Source: PubChem BioAssay
The source made the active and inactive calls. Unless noted, how the calls were made is not given here.

Key:
[1] = anti-His antibody binders, primary screen, artefact control for SMM control protein annotation, biochemical, small-molecule microarray, 635 nm fluorescence (AID 1128); settings: anti-His Alexa647 antibody binding, higher = more signal;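 further: score merges feature fluorescence with signal-to-noise for each printed compound spot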
[2] = test system: Human papillomavirus type 1a E7 protein (residues 1-88); test: HPV1a E7 small-molecule binders, primary screen, biochemical, small-molecule microarray, residues 1-88, 635 nm (AID 1129); settings: small-molecule microarray binding, fluorescence 635 nm; higher = more signal
[3] = target: Focal adhesion kinase 1 (Homo sapiens) (UniProt Q05397); test: small-molecule microarray binders of FAK, primary screen, biochemical, 635/667 nm fluorescence, BSA, DTT (AID 1130); settings: PTK2 binding, 635 nm fluorescence, higher = more signal;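 further: composite of spot emission at 667 nm and signal to noise over triplicate slides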
Focal adhesion kinase 1 (Homo sapiens), sequence (Q05397 whole entry, looked up): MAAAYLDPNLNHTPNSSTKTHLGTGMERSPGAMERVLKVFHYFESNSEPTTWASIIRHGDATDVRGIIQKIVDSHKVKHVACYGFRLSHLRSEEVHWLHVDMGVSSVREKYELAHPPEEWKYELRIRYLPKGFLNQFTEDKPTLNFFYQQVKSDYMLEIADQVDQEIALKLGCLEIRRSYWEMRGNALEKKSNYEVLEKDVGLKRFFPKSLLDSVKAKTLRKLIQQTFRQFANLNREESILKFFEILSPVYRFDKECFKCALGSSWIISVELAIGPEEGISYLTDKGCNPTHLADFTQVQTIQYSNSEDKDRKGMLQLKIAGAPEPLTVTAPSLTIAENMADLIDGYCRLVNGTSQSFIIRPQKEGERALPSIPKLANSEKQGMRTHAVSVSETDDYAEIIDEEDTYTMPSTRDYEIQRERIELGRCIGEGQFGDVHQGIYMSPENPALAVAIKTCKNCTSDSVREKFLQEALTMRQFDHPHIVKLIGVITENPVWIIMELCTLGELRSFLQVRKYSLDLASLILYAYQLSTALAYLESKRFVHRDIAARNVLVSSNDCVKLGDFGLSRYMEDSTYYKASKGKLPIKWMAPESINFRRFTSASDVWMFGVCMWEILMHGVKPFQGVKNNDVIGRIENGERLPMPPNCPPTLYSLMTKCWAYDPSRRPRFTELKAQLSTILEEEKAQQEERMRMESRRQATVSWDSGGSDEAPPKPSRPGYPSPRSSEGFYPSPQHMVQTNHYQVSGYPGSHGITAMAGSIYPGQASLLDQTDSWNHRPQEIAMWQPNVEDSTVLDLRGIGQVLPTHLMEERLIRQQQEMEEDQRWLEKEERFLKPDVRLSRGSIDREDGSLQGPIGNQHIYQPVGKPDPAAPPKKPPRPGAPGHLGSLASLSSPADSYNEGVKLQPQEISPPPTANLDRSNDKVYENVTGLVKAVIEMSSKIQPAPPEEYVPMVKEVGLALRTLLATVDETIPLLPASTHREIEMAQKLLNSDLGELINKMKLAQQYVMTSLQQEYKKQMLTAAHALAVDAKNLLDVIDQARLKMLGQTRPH

[4] = test system: Fibrinogen (Alexa647-labelled); test: fibrinogen binders on compound microarrays, profiling panel, artefact control for SMM control-protein annotation, biochemical, small-molecule microarray, 635/667 nm fluorescence (AID 1131); settings: fibrinogen-A647 binding fluorescence, higher = more signal;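 further: z-score merges 667 nm fluorescence with per-spot signal-to-noise over triplicate slides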
[5] = target: Follistatin (Homo sapiens) (UniProt P19883); test: follistatin binders on small-molecule microarrays, primary screen, biochemical, small-molecule microarray, 635/667 nm fluorescence (AID 1132); settings: FST binding, 635 nm fluorescence, higher = more signal
Follistatin (Homo sapiens), sequence (P19883 whole entry, looked up): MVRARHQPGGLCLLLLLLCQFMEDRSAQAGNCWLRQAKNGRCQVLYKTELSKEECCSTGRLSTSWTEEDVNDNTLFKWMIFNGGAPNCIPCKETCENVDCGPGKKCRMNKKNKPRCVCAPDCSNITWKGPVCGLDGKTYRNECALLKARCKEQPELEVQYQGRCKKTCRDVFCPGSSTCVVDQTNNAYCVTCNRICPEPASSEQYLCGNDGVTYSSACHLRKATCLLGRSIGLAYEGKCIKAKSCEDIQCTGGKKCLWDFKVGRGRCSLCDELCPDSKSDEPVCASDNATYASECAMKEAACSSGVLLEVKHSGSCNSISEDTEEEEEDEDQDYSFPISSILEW

[6] = target: Fibroblast growth factor 2 (Homo sapiens) (UniProt P09038); test: FGF2 binders on small-molecule microarrays, primary screen, biochemical, small-molecule microarray, 635/667 nm fluorescence (AID 1133); settings: small-molecule microarray binding, FGF2, fluorescence 635/667; higher = more signal
Fibroblast growth factor 2 (Homo sapiens), sequence (P09038 whole entry, looked up): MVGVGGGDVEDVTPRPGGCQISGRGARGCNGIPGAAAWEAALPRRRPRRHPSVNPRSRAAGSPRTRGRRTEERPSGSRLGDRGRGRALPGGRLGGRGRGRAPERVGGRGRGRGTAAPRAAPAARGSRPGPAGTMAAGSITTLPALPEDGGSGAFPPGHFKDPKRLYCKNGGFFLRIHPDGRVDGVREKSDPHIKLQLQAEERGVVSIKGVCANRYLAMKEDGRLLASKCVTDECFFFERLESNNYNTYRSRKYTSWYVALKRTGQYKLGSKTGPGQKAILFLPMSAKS

[7] = mitochondrial membrane potential change in A549 cells, profiling panel, cell-based, JC-1 fluorescence, basal, 24 h, 100 nL (AID 1138); settings: higher = more signal;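 further: A549 lung adenocarcinoma cells under basal conditions with no added stimulus; test concentration not given here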
Lefty1 = Lefty1 binders on small-molecule microarrays, primary screen, biochemical, small-molecule microarray, 635/667 nm fluorescence (AID 1139); settings: small-molecule microarray binding, fluorescence 635/667; higher = more signal
[8] = test system: wheat germ agglutinin (Triticum aestivum), Alexa647-labelled; test: wheat germ agglutinin binders on compound microarrays, profiling panel, artefact control for SMM control-protein annotation, biochemical, small-molecule microarray, 635/667 nm fluorescence (AID 1140); settings: WGA-A647 binding, 635 nm fluorescence, higher = more signal;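 further: score merges 667 nm feature emission with signal to noise over triplicate slides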
[9] = target: Luciferin 4-monooxygenase (Photinus pyralis) (UniProt P08659); test: firefly luciferase enzyme inhibitors, primary screen, biochemical, luminescence, purified enzyme, 2006 set (AID 1141); settings: SteadyGlo luminescence, 30 min, higher = more signal, called active from +8 up or from −8 down;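 further: cell-free assay with purified firefly luciferase at 100 ng per well in PBS; test concentration not given here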
Luciferin 4-monooxygenase (Photinus pyralis), sequence (P08659 whole entry, looked up): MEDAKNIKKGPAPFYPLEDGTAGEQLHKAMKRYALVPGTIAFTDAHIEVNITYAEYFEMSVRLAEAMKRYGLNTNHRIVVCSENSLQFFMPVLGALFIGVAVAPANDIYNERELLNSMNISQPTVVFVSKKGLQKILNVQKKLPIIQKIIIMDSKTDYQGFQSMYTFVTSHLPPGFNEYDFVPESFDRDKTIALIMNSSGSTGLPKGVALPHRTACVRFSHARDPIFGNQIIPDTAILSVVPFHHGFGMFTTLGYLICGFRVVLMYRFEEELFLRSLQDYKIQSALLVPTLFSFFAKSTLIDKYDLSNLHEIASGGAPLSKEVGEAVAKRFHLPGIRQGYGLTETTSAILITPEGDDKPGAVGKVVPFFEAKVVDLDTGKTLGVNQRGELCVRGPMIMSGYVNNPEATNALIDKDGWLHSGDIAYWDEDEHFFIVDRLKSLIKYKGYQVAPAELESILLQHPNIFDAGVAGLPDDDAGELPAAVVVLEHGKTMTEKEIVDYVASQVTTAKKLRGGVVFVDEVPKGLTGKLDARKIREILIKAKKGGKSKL

[10] = test system: Wnt5a (protein binding on small-molecule microarray); test: Wnt5a binders on small-molecule microarray, primary screen, biophysical, 635/667 nm fluorescence (AID 1142); settings: 635 nm fluorescence, higher = more signal;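 further: fluorescence read at 667 nm with signal to noise per printed feature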
[11] = cell viability in Huh7 cells, primary screen, cytotoxicity control for HCV replication inhibitor project, CellTiter-Glo luminescence, basal, 48 h (AID 1143); settings: Huh7 HCV replicon, higher = more signal, called active from +8 up or from −8 down;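 further: Huh7 hepatoma cells carrying a hepatitis C replication reporter with no stimulus; test concentration not given here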
[12] = P. aeruginosa biofilm formation inhibitors, primary screen, PAO1 strain, BacTiter-Glo luminescence, LB-PBS (AID 1144); settings: 12 h, higher = more signal
[13] = CREB reporter modulators without forskolin, primary screen, cell-based, PC12, CRE-LacZ reporter, unstimulated (AID 1145); settings: no forskolin, luminescence, 4.5 h, higher = more signal, called active from +8 up or from −8 down
[14] = CREB reporter modulators under forskolin, primary screen, cell-based, PC12, CRE-LacZ reporter, forskolin-stimulated (AID 1146); settings: luminescence, 4.5 h, higher = more signal, called active from +8 up or from −8 down;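 further: PC12 cells with 6xCRE LacZ reporter stimulated by forskolin 10 µM; beta-galactosidase reporter signal reflecting CREB driven transcription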
[15] = target: Streptavidin (Streptomyces avidinii) (UniProt P22629); test: streptavidin binders on small-molecule microarray, primary screen, artefact control for SMM compound annotation, biophysical, 635/667 nm fluorescence (AID 1147); settings: streptavidin binding, higher = more signal;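 further: signal reflects streptavidin binding to arrayed compounds as a control protein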
Streptavidin (Streptomyces avidinii), sequence (P22629 whole entry, looked up): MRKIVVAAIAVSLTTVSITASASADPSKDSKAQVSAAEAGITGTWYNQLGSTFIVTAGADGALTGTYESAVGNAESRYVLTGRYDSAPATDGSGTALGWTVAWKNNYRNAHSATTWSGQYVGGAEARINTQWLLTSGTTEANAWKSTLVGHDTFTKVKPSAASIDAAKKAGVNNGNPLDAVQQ

[16] = small-molecule binders of probe aInhba, primary screen, biochemical, small-molecule microarray, 635/667 nm fluorescence (AID 1148); settings: higher = more signal;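 further: score merges 667nm spot fluorescence with signal-to-noise for antibody binding to printed compounds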
Torsin-1A (Homo sapiens) [17] = target: Torsin-1A (Homo sapiens) (UniProt O14656); test: torsin A binders from cell lysate, primary screen, small-molecule microarray, wild-type, 635/667 nm (AID 1149); settings: COS7 hTOR1A-WT lysate, 635 nm fluorescence, higher = more signal
Torsin-1A (Homo sapiens), sequence (O14656 whole entry, looked up): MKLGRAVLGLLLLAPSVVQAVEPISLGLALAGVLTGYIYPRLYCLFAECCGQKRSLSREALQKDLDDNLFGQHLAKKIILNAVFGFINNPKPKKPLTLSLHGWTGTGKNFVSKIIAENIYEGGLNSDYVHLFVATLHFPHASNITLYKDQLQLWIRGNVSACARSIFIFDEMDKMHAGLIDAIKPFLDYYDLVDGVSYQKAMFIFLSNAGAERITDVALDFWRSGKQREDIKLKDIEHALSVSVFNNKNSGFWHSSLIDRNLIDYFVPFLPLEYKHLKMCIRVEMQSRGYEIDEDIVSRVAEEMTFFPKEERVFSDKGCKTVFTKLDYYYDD

Torsin-1A (Homo sapiens) [18] = target: Torsin-1A (Homo sapiens) (UniProt O14656); test: small-molecule binders of mutant TOR1A in lysate, primary screen, cell lysate, small-molecule microarray, COS7 lysate, 635/667 nm fluorescence (AID 1150); settings: COS7 hTOR1A mutant lysate, 635 nm fluorescence, higher = more signal;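 further: score pools 667 nm emission and signal to noise measuring lysate protein binding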
[19] = test system: Sonic hedgehog protein (Shh); test: small-molecule binders of Shh protein, primary screen, biochemical, small-molecule microarray, 635/667 nm fluorescence (AID 1151); settings: small-molecule microarray binding, 635 nm fluorescence; higher = more signal;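 further: Shh protein binding to compounds spotted on small-molecule microarray slides; score combines spot fluorescence intensity with signal-to-noise across triplicate slides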

SMILES	composite z-score [1]	composite z-score [2]	composite z-score [3]	composite z-score [4]	composite z-score [5]	composite z-score [6]	z-score [7]	composite z-score (Lefty1)	composite z-score [8]	z-score [9]	composite z-score [10]	z-score [11]	z-score [12]	z-score [13]	z-score [14]	composite z-score [15]	composite z-score [16]	composite z-score (Torsin-1A (Homo sapiens) [17])	composite z-score (Torsin-1A (Homo sapiens) [18])	composite z-score [19]
CCCCCCCCCCC(O)C1C=CC2C(=O)N(C)C(=O)C2N1NC(=O)OC(C)(C)C (stereo not given)	0.179	0.995	0.723	0.907	-0.406	-0.531	-1.2	-0.19	0.474	-1.33 (inactive)	-0.121	-3.15 (inactive)	0.918 (inactive)	0.632 (inactive)	0.584 (inactive)	0.548	0.0198	-0.436	0.0812	-0.813
CC(C)(C)OC(=O)CC[C@@]1(C(=O)NCc2ccccc2)N=C(c2ccc(OCCCO)cc2)O[C@@H]1c1ccccc1N=[N+]=[N-]	1.63	1.25	1.22	0.951	1.39	1.58	-1.16	0.432	1.07	-11 (active)	0.717	-2.53 (inactive)	0.014 (inactive)	1.73 (inactive)	-0.947 (inactive)	1.8	0.0839	-0.183	1.33	0.101
C[C@@H]1ON(c2ccc(C(=O)OC(C)(C)C)cc2)[C@H](c2ccc(O)cc2)[C@H]1C(=O)N1C(=O)OC[C@H]1Cc1ccccc1	0.249	1.03	0.437	0.584	0.472	0.382	-1.49	1.29	0.828	-0.416 (inactive)	0.218	-2.96 (inactive)	0.133 (inactive)	1.22 (inactive)	0.419 (inactive)	0.922	-0.0552	0.438	0.616	0.596
CC(C)C(=C=CC[C@H](O)c1ccc(OCCO)cc1)C[C@H](O)c1ccccn1	0.923	0.955	0.104	0.3	0.135	-0.139	1.51	0.334	0.0804	-2.27 (inactive)	0.149	-1.8 (inactive)	-0.576 (inactive)	5.48 (inactive)	-1.06 (inactive)	-0.573	-0.0986	0.743	0.995	0.823
CC(C)N1C(=O)c2ccccc2[C@@H](C(=O)NC2CC2)[C@@H]1c1ccc(CO)cc1	1.89	0.934	-0.361	0.868	1.04	1.08	1.04	0.147	0.22	-0.161 (inactive)	0.302	-0.264 (inactive)	-0.226 (inactive)	0.001 (inactive)	-0.3 (inactive)	0.381	-0.0059	0.775	0.852	0.531
COC(=O)[C@@]1(Cc2ccccc2)[C@H]2c3cc(C(=O)N(C)C)n(CCN4CNCC4=O)c3C[C@H]2CN1C(=O)c1ccccc1	3.19	0.644	-0.619	-1.2	-0.64	-0.8	0.697	-2.13	1.45	0.394 (inactive)	0.569	0.106 (inactive)	-0.505 (inactive)	0.0007 (inactive)	0.547 (inactive)	1.54	1.28	3.83	4.06	-1.85
